Experimental data reported in PMC6792352, “Limited Chemical Structural Diversity Found to Modulate Thyroid Hormone Receptor in the Tox21 Chemical Library” (Environmental Health Perspectives, 2019).
Structures can show the parent of a compound that is named as a salt. Where two headings read alike, the source gives them in different places.

System: thyroid hormone receptor (endogenous TRα and TRβ)
Design: species or system GH3-TRE-Luc (rat pituitary); GH3-TRE-Luc luciferase reporter, antagonist mode against 1 nM T3, loss of signal, qHTS
[1] = read-out: Average AC50 (uM) GH3-TRE-Antag, antagonist mode, 1 nM T3, no GH3 cytotoxicity hit

Row | SMILES | AC50 (read-out: Average AC50 (uM) GH3-TRE-Antag, antagonist mode, 1 nM T3, no GH3 cytotoxicity hit, Average AC50 (uM) GH3-TRE-Antag, 24 h) | AC50 [1]
1 | CCCCCCCCCCCCOS(=O)(=O)O [Ammonium dodecyl sulfate] | 80.2 µM | –
2 | CCC1(C2=NCCN2)Cc2ccccc2O1 (stereo not shown) [Efaroxan] | – | 45.2 µM
3 | CCN(CC)CCOc1ccc2c(c1)C(=O)c1cc(OCCN(CC)CC)ccc1-2 [Tilorone] | – | 17.6 µM
4 | Clc1cc(C(Cl)(Cl)Cl)cnc1Cl [2,3-Dichloro-5-(trichloromethyl)pyridine] | – | 40.5 µM
5 | Nc1ccc(C(=O)OCCCOC(=O)c2ccc(N)cc2)cc1 [Propane-1,3-diyl bis(4-aminobenzoate)] | – | 59.8 µM
6 | CCOc1ccc(Cc2nccc3cc(OCC)c(OCC)cc23)cc1OCC [Ethaverine hydrochloride] | – | 8.58 µM
7 | CN(CCOc1ccc(CC2SC(=O)NC2=O)cc1)c1ccccn1 (stereo not shown) [Rosiglitazone maleate] | – | 75.1 µM
8 | CC(C)C(C(=O)OC(C#N)c1cccc(Oc2ccccc2)c1)c1ccc(Cl)cc1 (stereo not shown) [Fenvalerate] | – | 37.1 µM
9 | C=CC(C)(CCC=C(C)C)OC(=O)/C=C/c1ccccc1 (stereo not shown) [Linalyl cinnamate] | – | 73.9 µM
10 | C/C=C(C)/C=C/C=C(C)C [2,6-Dimethyl-2,4,6-octatriene] | – | > 90 µM
11 | O=C(O)C[C@H](O)C[C@H](O)/C=C/c1c(C2CC2)nc2ccccc2c1-c1ccc(F)cc1 [Pitavastatin calcium] | – | 46.3 µM
12 | CC/C=C\CC/C=C/C=O [trans-2,cis-6-Nonadienal] | – | 69.9 µM
13 | c1ccc2c(c1)[nH]c1cnccc12 [Norharman] | – | 45.1 µM
14 | CC(C)(c1ccc(O)cc1)c1ccc(O)cc1 [BPA, bisphenol A] | – | 66.6 µM
15 | CCOc1ccc(O)cc1 [4-Ethoxyphenol] | – | 82.5 µM
16 | CCCOC(=O)c1ccc(N)cc1 [Risocaine] | – | 44.3 µM
17 | C[C@]12C=CC(=O)N[C@@H]1CC[C@@H]1[C@@H]2CC[C@]2(C)[C@@H](C(=O)Nc3cc(C(F)(F)F)ccc3C(F)(F)F)CC[C@@H]12 [Dutasteride] | – | 3.44 µM
18 | CC(=O)O[C@H]1CC[C@@]2(C)C(=CC[C@@H]3[C@@H]2CC[C@]2(C)C(c4cccnc4)=CC[C@@H]32)C1 [Abiraterone acetate] | – | 50 µM
19 | S=C(NC1CCCCC1)NC1CCCCC1 [N,N'-Dicyclohexylthiourea] | – | 58.2 µM

Row | SMILES | AC50 (read-out: Average AC50 (uM) GH3-TRE-Antag, antagonist mode, 1 nM T3, no GH3 cytotoxicity hit, Average AC50 (uM) GH3-TRE-Antag, 24 h) | AC50 [1]
20 | CSC1=N[C@@](C)(c2ccccc2)C(=O)N1Nc1ccccc1 [Fenamidone] | – | 6.3 µM
21 | Nc1c(Br)cc(Br)cc1CN[C@H]1CC[C@H](O)CC1 [Ambroxolhydrochloride] | – | 24.9 µM
22 | Cn1cc(C(=O)[C@@H]2CCc3nc[nH]c3C2)c2ccccc21 [Ramosetron hydrochloride] | – | 40.9 µM
23 | Cc1cc(C(C)(C)C)cc(C)c1CC1=NCCN1 [Xylometazoline hydrochloride] | – | 11 µM
24 | CCN(CC)CCCC(C)Nc1c2ccc(Cl)cc2nc2ccc(OC)cc12 (stereo not shown) [Quinacrine dihydrochloride dihydrate] | – | 29.4 µM
25 | COc1cccc(N(C)C(=S)Oc2ccc3c(c2)CCCC3)n1 [Liranaftate] | – | 39.9 µM
26 | O=C1[C@H](CC[C@H](O)c2ccc(F)cc2)[C@@H](c2ccc(O)cc2)N1c1ccc(F)cc1 [Ezetimibe] | – | 33.5 µM
27 | Cc1nc(-c2ccc(OCC(C)C)c(C#N)c2)sc1C(=O)O [Febuxostat] | – | 17.9 µM
28 | Brc1cc(-c2ccc(Br)c(Br)c2Br)cc(Br)c1Br [Polybrominated biphenyls (PBB)] | – | 51.8 µM
29 | NC(=O)N(O)[C@@H]1COc2cc(OCc3ccccc3)ccc21 [SB202235] | – | 85 µM
30 | CC1=NC(C)OC1C (stereo not shown) [2,4,5-Trimethyl-3-oxazoline] | – | > 90 µM
31 | C#C[C@]1(O)CC[C@H]2[C@@H]3CCC4=CC(=O)CC[C@@H]4[C@H]3C(=C)C[C@@]21CC [Etonogestrel] | – | 19.5 µM
32 | Cc1cc(Nc2ccccc2C(=O)O)ccc1Cl [2-[(4-Chloro-3-methylphenyl)amino]benzoic acid] | – | 16.1 µM
33 | CC(C)(C)C(=O)OCOP(=O)(COCCn1cnc2c(N)ncnc21)OCOC(=O)C(C)(C)C [Adefovir dipivoxil] | – | 46.6 µM
34 | CCCCOC(=O)c1ccc(O)cc1 [Butylparaben] | – | > 50 µM
35 | Cc1ccccc1C(=O)Nc1ccc(C(=O)N2CCCC(O)c3cc(Cl)ccc32)c(C)c1 (stereo not shown) [Tolvaptan] | – | 21.9 µM
36 | Cc1cc(CC(=O)O)c(C)n1-c1ccc(Cl)cc1 [Clopirac] | – | 38.5 µM
37 | CCCCC/C=C\C/C=C\C/C=C\CCCCC(=O)O [Gamolenic acid] | – | 22.9 µM
